Data published in PubChem BioAssay AID651871 (Sanford-Burnham Center for Chemical Genomics, 2012).
Values joined by “and” are separate entries in the source; they are usually repeats but may differ in a detail not shown here. Identical values can stand only once.

System: HL-1
Experiment: protection of cardiomyocytes from stress damage, SAR follow-up, cell-based, panel, H9c2 and HL-1, ATP luminescence, set 2 (AID 651871);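 further: cells exposed to stressor for 2 h before ATP readout; reference of the scale not given here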
Details: H9c2/HL-1 cardiomyocytes, 2-deoxyglucose stress, with 2-deoxyglucose, run 16, at 19.8 µM (top of the series)

Q: Which activity (protection/inhibition) does the source give for `COc1ccc2c(c1OC)C(=O)N1c3ccccc3C(=O)N(Cc3cccc(Cl)c3Cl)C21` (stereo unspecified) here?
A: 50.9% and 45%
